The values below come from PubChem BioAssay (NCATS).

The structures appear in SMILES notation. Where “and” joins values, the source holds several entries; their conditions need not be identical. Equal entries are not always repeated. Unmarked numbers belong to inactive results.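 The calls were made as follows: active = compounds whose dose series gives a full or clear partial fitted curve of increased nuclear translocation; inconclusive = weak partial curve or effect only at the top dose; inactive = no dose-dependent translocation response.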
Potency is read from the fitted curve at half-maximal effect.

The target of the assay is Glucocorticoid receptor (Homo sapiens) (UniProt P04150). As to the kind of experiment: GR-GFP Redistribution (AID 450). The conditions noted are these: U2OS GR-GFP nuclear translocation, laser cytometry, 2 h. The source says: NIH Molecular Libraries Screening Centers Network [MLSCN]
Chain of Glucocorticoid receptor (Homo sapiens) (P04150 whole entry, looked up): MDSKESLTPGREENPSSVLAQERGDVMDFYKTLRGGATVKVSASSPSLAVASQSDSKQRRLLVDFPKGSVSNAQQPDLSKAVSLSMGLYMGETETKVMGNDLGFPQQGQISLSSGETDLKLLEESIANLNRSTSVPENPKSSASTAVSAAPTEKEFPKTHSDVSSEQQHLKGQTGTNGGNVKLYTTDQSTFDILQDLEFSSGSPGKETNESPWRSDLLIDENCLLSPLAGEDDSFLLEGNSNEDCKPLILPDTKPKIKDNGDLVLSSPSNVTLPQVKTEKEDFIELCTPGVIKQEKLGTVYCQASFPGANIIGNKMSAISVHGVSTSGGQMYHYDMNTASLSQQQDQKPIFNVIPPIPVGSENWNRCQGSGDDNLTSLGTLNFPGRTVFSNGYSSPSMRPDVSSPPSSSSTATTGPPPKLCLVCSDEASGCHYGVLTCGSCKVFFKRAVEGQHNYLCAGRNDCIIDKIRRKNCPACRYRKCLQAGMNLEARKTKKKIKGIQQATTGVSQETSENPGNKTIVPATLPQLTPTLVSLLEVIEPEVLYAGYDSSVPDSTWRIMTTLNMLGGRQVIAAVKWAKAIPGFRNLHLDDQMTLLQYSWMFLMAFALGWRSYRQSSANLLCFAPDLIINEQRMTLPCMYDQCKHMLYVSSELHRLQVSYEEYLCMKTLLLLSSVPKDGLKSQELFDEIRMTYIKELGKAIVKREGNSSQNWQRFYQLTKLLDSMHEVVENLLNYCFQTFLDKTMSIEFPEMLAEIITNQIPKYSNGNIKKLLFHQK
NIH Chemical Genomics Center [NCGC]
The glucocorticoid receptor (GR) Redistribution assay (BioImage) enables the visualization of GR cytoplasmic to nuclear translocation by the use of a GR-GFP fusion. GR is normally cytosolic, however ligands such as dexamethasone, cause nuclear translocation where the protein binds to response elements and interacts with various co-factors to modulate transcription. Because both functional agonists and antagonists can induce nuclear translocation, this assay can detect ligands regardless of their effects on gene expression. GR-GFP expressing U20S cells were used here. Dexamethasone was the positive control for translocation and data normalization. Detection of nuclear translocation was performed in 1536-well plates using the Acumen laser scanning plate cytometer (TTP LabTech). Validation of this assay and a detailed protocol have been described.
NCGC Assay Protocol Summary:
GR-GFP U2OS cells were maintained in DMEM with Glutamax and high glucose, 1% v/v penicillin-streptomycin, and 0.5 mg/mL Geneticin. For cell culture, 10% […] fetal bovine serum (FBS) was used (Invitrogen #26140-079). For cell plating 10% dextran, charcoal-stripped FBS (Hyclone SH30068.03) was used. U2OS cells were trypsin treated, suspended in medium, and passed through a 40 um basket filter. The cells were seeded at 600 cells/5 uL/well into clear-bottom black sided 1536-well plates and incubated for approximately 20 hrs, 37degC, 5%, CO2 in a tissue culture incubator. Twenty-three nL of compound was delivered by pin tool and the plates were incubated as above for 2 hrs. The compounds were tested as a 7-point titration ranging from 46 uM to 0.6 nM. The cells were fixed using the Kalypsys Washer/Dispenser station. The fixing protocol involved aspiration of the cell media, addition of 6 uL/well of PBS, aspiration of PBS, addition of 5uL/well of 100% methanol, aspiration of methanol, and addition of 3 uL/well PBS with 1.5 uM propidium iodide (PI). The plates were read by the Acumen Explorer using a 1 x 8 um scan of the whole well area. PI fluorescence triggered the collection of PI and GFP signals. A nuclei population was defined by a 10 to 100 um width and depth filter that eliminated small and large fluorescent particles. Two subpopulations of nuclei were then defined by peak intensity of GFP fluorescence to obtain translocated and untranslocated objects. The number of translocated objects was used for data normalization.
Keywords: NIH Roadmap, MLSCN, MLI, MLSMR, sOGT, qHTS, NCGC
In the case of `CC/C=C\C[C@H]1C(=O)CC[C@@H]1CC(=O)O`, the Potency was > 46 µM. Regarding `NC(=O)N[C@H]1NC(=O)NC1=O`, the Potency was > 20.6 µM.

As to `COc1ccc([C@@H]2CC(=O)c3c(O)cc(O)cc3O2)cc1O`, the Potency is > 20.6 µM and > 46 µM.

Regarding `C[C@@H](CNC1CCCCC1)OC(=O)c1ccccc1`, the Potency was > 20.6 µM. With `COc1cc(OC)c2c(c1Cl)O[C@@]1(C2=O)[C@H](C)CC(=O)C[C@@H]1OC` the figure was > 20.6 µM; with `CC[C@H](C(=O)[C@H](C)[C@H](O)[C@H](C)CCc1ccc(C)c(O)c1C(=O)O)[C@H]1O[C@](CC)([C@@H]2CC[C@@](O)(CC)[C@H](C)O2)C[C@H]1C`, > 20.6 µM. To `CS(=O)(=O)c1ccc([C@H](O)[C@H](CO)NC(=O)C(Cl)Cl)cc1` belongs > 20.6 µM. With `CC(C)(C)CC(C)(C)c1ccc(OCOCCOCCO)c(Cc2cc(C(C)(C)CC(C)(C)C)cc(Cc3cc(C(C)(C)CC(C)(C)C)ccc3OCOCCOCCO)c2OCOCCOCCO)c1`, the Potency is > 20.6 µM. With `COc1ccc(-c2cc(=O)c3c(O)cc(O)cc3o2)cc1` the figure was > 20.6 µM.

`Nc1ncnc2c1nc(Br)n2[C@H]1O[C@H]2COP(=O)(O)O[C@H]2[C@@H]1O`: the Potency was > 46 µM. To `C[C@@H]1C[C@H](OC(=O)[C@@H](O)c2ccccc2)CC(C)(C)N1C` belongs > 20.6 µM; to `CN1CCCN([C@@H](c2ccccc2)c2ccc(Cl)cc2)CC1`, > 20.6 µM. To `C=C(C)[C@H]1CC[C@]2(C(=O)O)CC[C@]3(C)[C@@H](CC[C@H]4[C@@]5(C)CC[C@@H](O)C(C)(C)[C@@H]5CC[C@@]43C)[C@H]12` belongs > 20.6 µM. In the case of `C[C@@H]1O[C@H](O[C@@H]2\C=C/C=C\C=C/C=C\C[C@H](C)OC(=O)/C=C\[C@H]3O[C@@H]3C[C@H](O)C[C@]3(O)C[C@@H](O)[C@@H](C(=O)O)[C@H](C2)O3)[C@@H](O)[C@H](N)[C@@H]1O` (stereo in doubt), the Potency was > 20.6 µM. With `CCCC(=O)Nc1ncnc2c1ncn2[C@@H]1O[C@H]2COP(=O)(O)O[C@@H]2[C@@H]1OC(=O)CCC` the figure was > 20.6 µM; with `O=C(N/N=C\c1ccc([N+](=O)[O-])o1)c1ccc(O)cc1`, > 20.6 µM.

Consider `O[C@H](c1cc(C(F)(F)F)nc2c(C(F)(F)F)cccc12)[C@H]1CCCCN1`, for which the Potency is > 20.6 µM.

As to `Cc1c(C)c2c(c(C)c1O)CC[C@@](C)(C(=O)O)O2`, the Potency was > 20.6 µM. With `CC(=O)c1cc2ccccc2oc1=O` the figure was > 20.6 µM. In the case of `CC(C)NC[C@H]1CCc2cc(CO)c([N+](=O)[O-])cc2N1`, the Potency was > 20.6 µM. As for `COc1c2c(nc3ccccc13)O[C@H]([C@@](C)(O)CO)C2`, the Potency was > 20.6 µM. Consider `CN(C)CCOC(=O)[C@@H](c1ccccc1)C1(O)CCCC1`, for which the Potency was > 20.6 µM.

On to `O=C(O)c1cc2ccccc2c(Cc2cc3ccccc3c(C(=O)O)c2O)c1O` (tested in a mixture with another compound), for which the Potency is > 20.6 µM. With `NC[C@@H]1O[C@H](O[C@H]2[C@H](O)[C@H](O[C@@H]3O[C@H](CO)[C@@H](O)[C@H](N)[C@@H]3O)[C@@H](N)C[C@H]2N)[C@@H](O)[C@H](O)[C@@H]1O` the figure was > 20.6 µM; with `Cc1cc2ccc(=O)oc2cc1OC[C@@H](O)C(C)(C)O`, > 46 µM.

With `COC(=O)[C@@H]1[C@@H]2C[C@H]3c4[nH]c5cc(OC)ccc5c4CCN3C[C@@H]2C[C@H](OC(=O)c2cc(OC)c(OC)c(OC)c2)[C@H]1OC`, the Potency is > 20.6 µM. With `CC(C)(C)NC[C@H](O)COc1cccc2c1C[C@@H](O)[C@@H](O)C2` the figure was > 20.6 µM. To `CC(C)(C)NC[C@H](O)COc1cccc2c1CCC(=O)N2` belongs > 20.6 µM; to `Cc1ccc2c(c1)c1c3n2CCN[C@H]3CCC1`, > 20.6 µM and > 46 µM. Regarding `Cc1cccc(CN2CCN([C@@H](c3ccccc3)c3ccc(Cl)cc3)CC2)c1`, the Potency is > 20.6 µM. Regarding `CN1CC[C@@]23c4ccccc4N[C@H]1[C@]21CCN(C)[C@@H]3Nc2ccccc21`, the Potency is > 20.6 µM. With `Cc1nccn1C[C@@H]1CCc2c(c3ccccc3n2C)C1=O` the figure was > 20.6 µM; with `CCN(CC)CCOC(=O)[C@@H](c1ccccc1)C1CCCCC1`, > 20.6 µM; with `CC[C@H](Cc1c(I)cc(I)c(N)c1I)C(=O)O`, > 20.6 µM. With `O=C(O)CCCC[C@H]1SC[C@H]2NC(=O)N[C@@H]21` the figure was > 20.6 µM. As for `Nc1nc(=S)c2ncn([C@H]3O[C@@H](CO)[C@@H](O)[C@@H]3O)c2[nH]1`, the Potency was > 20.6 µM. With `CNc1ncnc2c1ncn2[C@@H]1O[C@H](CO)[C@@H](O)[C@@H]1O` the figure was > 20.6 µM. For `Clc1cnccn1`, the Potency is > 20.6 µM. To `CN(C)CCn1nnnc1SCC1=C(C(=O)O)N2C(=O)[C@@H](NC(=O)Cc3csc(N)n3)[C@@H]2SC1` belongs > 20.6 µM; to `FC(F)(F)c1ccccc1-c1ccc2ncnc(NC3CCNCC3)c2c1`, > 46 µM.
